Compound activity deposited in PubChem by several laboratories.
An excerpt weighted towards active compounds, which were near 2.1% of everything screened.
CCHFV vOTU inh: CCHFV vOTU protease inhibition; Pep-AMC fluorescence; inhibition, % at 11.5 µM; actives 0.55% (n = 370,000); AID 651958; in the data active = inhibition above about 30%
ugtP null kill: compounds lethal to S. aureus RN4220 ugtP deletion mutant. OD600 growth, 16 h. growth inhibition, % (no concentration beside the values). actives 0.54% (n = 330,000). AID 1259309; in the data active = growth inhibition above about 68%
PrPC TRFRET: inhibitors of human cell surface prion protein PrPC | P04156 | TR-FRET read-out | inhibition, % at 13.8 µM | actives 0.43% (n = 370,000) | AID 720596; in the data active = inhibition above about 24%
PfHsp40 rescue: restores yeast growth despite PfHsp40 toxicity. S. cerevisiae expressing PfHsp40, growth rescue, ATP luminescence. growth rescue, % at 12.5 µM. actives 0.68% (n = 340,000). AID 504582; in the data active = growth rescue above about 28%, passing the limit was not always enough; inconclusive = no clear call, values can overlap the other calls;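 note: yeast W303a lacking pdr1 and pdr3 grown in galactose medium; growth measured after three days at 30 °C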
Sa RN4220 lethal: S. aureus RN4220 growth inhibition. OD600, 16 h. inhibition, % (test concentration not listed). actives 0.33% (n = 330,000). AID 1259311; in the data active = inhibition above about 85%
PrP 5UTR inh: inhibition of PrP 5' UTR reporter expression; cell-based PrP 5' UTR mRNA reporter, plate reader; inhibition, % (no concentration beside the values); actives 0.35% (n = 340,000); in the data active = inhibition above about 52%
PrP UTR cherry: prion 5' UTR mRNA inhibition, cherry-pick retest. shares compounds with PrP 5UTR inh. cell-based prion protein 5' UTR reporter, plate reader. inhibition, % at 2.5 µM. actives 48% (n = 1,100). AID 504592; in the data active = inhibition above about 54%; inconclusive = no clear call, values can overlap the other calls
A number is an active result; 0 = inactive; ? = inconclusive; - = not tested or not shown.

SMILES	CCHFV vOTU inh	ugtP null kill	PrPC TRFRET	PfHsp40 rescue	Sa RN4220 lethal	PrP 5UTR inh	PrP UTR cherry
FC(F)(F)c1cc(CCN2CCNC[C@@H]2c2ccccc2)cc(C(F)(F)F)c1	0	-	0	0	-	0	-
Cc1ccccc1-c1nnn(CC(N)=NO)n1	-	0	-	-	0	-	-
Cc1cc(C)c2c(C)[nH]nc2n1	0	0	0	-	0	-	-
CCN1/C(=C\C=C\C2=[N+](CC)c3ccccc3C2(C)C)C(C)(C)c2ccccc21	-	100.4	-	121.1	100.2	63.2	67.1
O=C1CCCCc2cc(O)c(O)cc21	0	-	0	-	-	-	-
O=C(CN1C(=O)c2ccccc2S1(=O)=O)c1ccc(F)cc1	0	0	0	0	0	61.8	0
CCSC(=O)N=Nc1ccc(O)cc1	0	-	0	0	-	56	0
CCOC(=O)c1sc(N2C(=O)C(O)=C(C(=O)c3ccco3)C2c2cccc([N+](=O)[O-])c2)nc1C (stereo not drawn)	0	0	0	0	0	0	-
CSCCOC(=O)c1[nH]c2c(c1C)C(=O)CC(c1ccco1)C2 (stereo not drawn)	0	0	0	0	0	0	-
NC(=O)COC(=O)c1ccc(Cl)c(S(=O)(=O)N(Cc2ccccc2)c2ccc(Cl)cc2)c1	0	0	0	0	0	0	-
NCCNCCNCCN	0	-	0	0	-	89	0
COc1ccc(OCc2cccc(C(=O)O)c2)cc1	0	0	0	0	0	93.3	93.6
CSc1ccccc1NC(=O)C(C)N(C)CC(=O)N1CCN(Cc2ccccc2)CC1 (stereo not drawn)	0	0	0	0	0	74	0
CC(C)NC(=O)N(C)CC1Oc2c(NS(=O)(=O)c3cccs3)cccc2C(=O)N(C(C)CO)CC1C (stereo not drawn)	-	0	-	-	0	-	-
Cc1cc(Cl)ccc1NC(=S)N1CCN(Cc2ccccc2)CC1	0	0	0	0	0	51	0
C/C(=N\NC(N)=O)c1ccccc1	0	-	0	0	-	72	0
CCOCCCNc1ncnc2c1[nH]c1ccccc12	0	0	0	0	0	0	-
CCOC(=O)C1(Cc2ccccc2)CCCN(Cc2ccc(OCC)c(CO)c2)C1 (stereo not drawn)	0	0	0	0	0	52.5	0
CC(OC(=O)c1oc2ccccc2c1COc1ccccc1)C(=O)NC(N)=O (stereo not drawn)	0	0	0	0	0	0	-
CCCCCN1C=CC(=C2C(=O)c3ccccc3C2=O)C=C1	0	0	0	0	0	89.3	89.2
Cc1cccc(C=NNC(=O)c2ccc(F)cc2)n1	-	0	-	-	0	-	-
Cc1ccc(S(=O)(=O)NC2CCSC2=O)cc1C (stereo not drawn)	0	0	0	0	0	75	0
COc1ccc(S(=O)(=O)N2c3cc(Cl)ccc3Oc3nc4ccccc4nc32)cc1	0	0	0	0	0	71	88
Cc1cc(SCC(=O)NN=Cc2ccco2)nc2ccccc12	-	0	-	-	0	-	-
Cc1c(C(=O)OCCOC(C)C)[nH]c2c1C(=O)CC(c1ccco1)C2 (stereo not drawn)	-	0	-	0	0	66	90
SMILES	CCHFV vOTU inh	ugtP null kill	PrPC TRFRET	PfHsp40 rescue	Sa RN4220 lethal	PrP 5UTR inh	PrP UTR cherry
COc1ccc(C(=O)CC(=O)c2ccc(F)cc2)cc1	0	0	0	-	0	-	-
COc1cc(C(=O)NN=C(C)c2ccc(NC(=O)Cc3ccccc3)cc2)ccc1O	-	0	-	-	0	-	-
COc1ccc2c(c1)OCC1C2N2C(=O)CN(CC3CCCO3)C(=O)[C@@]2(C)C1c1ccccc1 (stereo partly drawn)	-	0	-	-	0	-	-
COC(=O)C1C(c2cccc(C(F)(F)F)c2)NC(=O)N(Cc2ccccc2)C1C (stereo not drawn)	-	0	-	-	0	-	-
O=C(O)C(Cc1ccccc1)NC(=O)N1CCOCC1 (stereo not drawn)	-	0	-	-	0	-	-
O=C(NC1CC1)c1ccc(-c2nc3ccccc3s2)s1	0	0	0	0	0	66	?
CCOc1ccc2c(c1)C(C)=CC(C)(C)N2S(=O)(=O)c1ccc(C)cc1	0	0	0	0	0	66	87
Cc1ccc(-c2nnc(SCC(=O)Nc3ccccc3F)o2)cc1	0	0	0	0	0	88.9	88.2
CS(=O)(=O)N1CCN(c2ncnc3c2cnn3-c2ccccc2)CC1	0	0	0	0	0	55	0
COc1ccc(-n2ncc3c(N4CCCCC4)ncnc32)cc1	-	0	-	0	0	86	79
S=c1nc(C2COc3ccccc3O2)[nH][nH]1 (stereo not drawn)	0	0	0	0	0	0	-
CCCCCC(=O)NN=Cc1ccc([N+](=O)[O-])o1	-	0	-	-	0	-	-
CCOC(=O)c1[nH]c(C)c(C(O)=C2C(=O)C(=O)N(CCN(C)C)C2c2ccncc2)c1C (stereo not drawn)	-	0	-	-	0	-	-
COc1cc2c(c(OC)c1O)-c1ccc(OC)c(=O)cc1C(NC(=O)C(F)(F)F)CC2 (stereo not drawn)	0	-	0	0	-	54.4	90.0
COc1ccc(-n2c(Cc3cc(=O)[nH]c(=O)[nH]3)nnc2SCC(=O)NC2CCCC2)cc1	0	0	0	0	0	61.2	0
CCOc1ccc(NC(=O)Nc2cc(OCC(F)(F)F)cc(OCC(F)(F)F)c2)cc1	0	0	0	0	0	0	-
CC(=O)c1sc2c(c1OC(=O)c1ccc(Cl)cc1Cl)c(=O)n(-c1ccccc1)c(=S)n2-c1ccccc1	0	0	0	0	0	76	62
CC1CN(C(=O)CCC(=O)NCc2ccc(Cl)cc2)c2ccccc2S1 (stereo not drawn)	0	0	0	0	0	62.9	0
CCCCOCC1CN(CCCC)S(=O)(=O)c2c(F)cccc2O1 (stereo not drawn)	0	-	0	-	-	-	-
CN(C)c1ccc(/C=C/c2ccc3ccccc3n2)cc1	-	0	-	0	0	84	?
Cc1cc(C(=O)COc2cccnc2[N+](=O)[O-])c(C)n1-c1ccccc1	0	-	0	0	-	58	?
Cc1cc(=O)[nH]c(NN=Cc2sccc2C)n1	-	0	-	-	0	-	-
CC(CC(=O)Nc1ccc(Cl)c(C(F)(F)F)c1)=NNC(=O)c1cccc(O)c1	-	0	-	-	0	-	-
CCOC(=O)C1=C(C)N=c2sc(=Cc3ccc(OCC(=O)O)cc3)c(=O)n2C1c1ccc(OC(C)C)cc1 (stereo not drawn)	-	0	-	-	0	-	-
Cc1cc2nc(/C=C/c3cccnc3)[nH]c2cc1C	0	0	0	0	0	66	84
O=C(CSc1nnc(-c2ccccc2)o1)Nc1ccccc1F	0	0	0	0	0	60.0	58.7
